The values below come from PubChem BioAssay.

A short description of assay [1]: compounds altering viability of human ES cells (AID 493140; call rule not given here;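 note: cells exposed to compounds for four days before counting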). The conditions noted are these: human embryonic stem cell survival screen; stronger effect = higher value.
A short description of assay [2]: chitosan synthesis blockers in C. neoformans – flow cytometry, Cibacron Brilliant Red staining (AID 1347148; call rule not given here;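 note: compound exposure lasted three days at 37 degrees C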). The settings on record: Cryptococcus neoformans chitosan, stronger effect = lower value; at 10 µM unless noted. A general note: A flow cytometer gives signals particle by particle.
Assay [3] can be described thus: growth inhibition, single agent or in combination, cell-based, chromothripsis tumors, cisplatin or BGB combos (AID 1671449).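 Note: cells exposed for 96 hours; 0% = vehicle DMSO and 100% = killing by high DMSO.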 The settings on record: LFS_MB_P medulloblastoma cells.
Assay [4] can be described thus: growth inhibition, single agent and combos, cell-based, chromothripsis tumors, cisplatin or BGB combos (AID 1671450).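 Note: cells exposed to compound for four days; 0% = vehicle DMSO and 100% = cell killing by high DMSO.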 The settings on record: HDN33 neuroblastoma cells, stronger effect = higher value.
Assay [5] in a line: growth inhibition, single agents and combos, LFS_MB_1R, cell-based, cisplatin or BGB combos, synergistic combos for chromothripsis tumors (AID 1671452).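 Note: cells exposed for 96 hours before readout.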 The conditions noted are these: LFS_MB_1R medulloblastoma cells, stronger effect = higher value.
A short description of assay [6]: growth inhibition, single agents and combos, HTB85, cell-based, BGB or cisplatin IC20 combos, synergistic combos for chromothripsis tumors (AID 1671453).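 Note: cells exposed for 96 hours before readout; 0% = vehicle DMSO and 100% = high DMSO killing control.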 The settings on record: HTB85 osteosarcoma cells, drug combinations, stronger effect = higher value.
The nature of assay [7]: growth inhibition, single agents and combos, CRL2098, cell-based, BGB or cisplatin IC20 combos, synergistic combos for chromothripsis tumors (AID 1671454).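 Note: cells exposed for 96 h before readout; 0% = vehicle DMSO and 100% = killing by high DMSO.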 The conditions noted are these: CRL2098 osteosarcoma cells, drug combinations, stronger effect = higher value.
Assay [8] in a line: growth inhibition, single agents and combos, HD-MB03, cell-based, BGB or cisplatin IC20 combos, synergistic combos for chromothripsis tumors (AID 1671455; in the data active = inhibition above about 83%;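 note: 0% = vehicle DMSO and 100% = high DMSO as cytotoxic control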). The settings on record: HD-MB03 medulloblastoma cells, stronger effect = higher value.
A short description of assay [9]: growth inhibition, single agents and combos, UWB1.289, cell-based, BGB or cisplatin combos, synergistic combos for chromothripsis tumors (AID 1671456).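 Note: cells exposed to compound for four days; 0% = vehicle DMSO and 100% = killing by high DMSO.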 The settings on record: UWB1.289 ovarian carcinoma cells, stronger effect = higher value.
The nature of assay [10]: growth inhibition, single agents and combos, LFS_MB_2R, cell-based, cisplatin combos, synergistic combos for chromothripsis tumors (AID 1671457).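 Note: cells exposed to compound for four days before readout.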 The conditions noted are these: LFS_MB_2R medulloblastoma cells, stronger effect = higher value.
Assay [11] in a line: growth inhibition, MDA-MB-436, cell-based, BGB or cisplatin combos, synergistic combos for chromothripsis tumors (AID 1671458; call rule not given here;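 note: cells exposed for 96 hours; 0% = vehicle DMSO and 100% = killing by high DMSO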). The settings on record: MDA-MB-436 breast carcinoma growth inhibition, drug combinations, stronger effect = higher value.
Assay [12] can be described thus: UWB1.289_BRCA1 ovarian cancer growth, cell-based, BGB or cisplatin combinations (AID 1671459). The settings on record: UWB1.289 BRCA1 ovarian carcinoma, drug combinations, stronger effect = higher value.
A short description of assay [13]: drug combination toxicity in non-malignant astrocytes – cell-based, BGB or cisplatin IC20 combos, cytotoxicity control for chromothriptic childhood tumor combination screen (AID 1671460).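 Note: cells exposed to compounds for 96 hours before viability readout; 0% = vehicle and 100% = killing control.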 The conditions noted are these: Human astrocytes, viability inhibition, drug combinations, at 0.5 µM, stronger effect = higher value.
Assay [14] is described as follows: BT084 cell growth, single and combined drugs, ICGC_MB145, cisplatin and BGB IC40 combos (AID 1671461).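 Note: cells exposed to drugs for 96 hours; 0% = vehicle DMSO and 100% = high DMSO full killing control.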 The settings on record: BT084 medulloblastoma cells, drug combinations, stronger effect = higher value.
Assay [15] in a line: RCMB18 cell growth, single agent and combined, cisplatin and BGB IC40 combos (AID 1671462).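 Note: cells exposed to compound for four days.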 The settings on record: RCMB18 medulloblastoma cells, stronger effect = higher value.
Assay [16] in a line: CRL1545 cell growth, single agent and combined, cisplatin and BGB IC20 combos (AID 1671464).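 Note: cells exposed to compound for 96 hours before readout; 0% = vehicle DMSO and 100% = high DMSO killing control.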 The settings on record: CRL1545 osteosarcoma cells, stronger effect = higher value.
Assay [17] is described as follows: blockers of polyQ-driven CASP3 activation – cell-based (AID 1583). The settings on record: polyglutamine-induced caspase-3 activation, cell assay; stronger effect = higher value;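 tested at 10 µM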.
Assay [18] can be described thus: yeast 75Q aggregation reduction – 75Q-TubU reporter (AID 1593). The conditions noted are these: Yeast 75Q polyglutamine aggregation reporter.
Assay [19] in a line: restoration of touch response, mutant HTT neurons – whole organism, C. elegans mechanosensory neurons, N-terminal huntingtin (AID 1599). The settings on record: C. elegans polyQ-huntingtin mechanosensory neurons, stronger effect = higher value.
The nature of assay [20]: blockers of cytochrome c efflux from mitochondria – biochemical, purified mitochondria (AID 1603).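 Note: mouse liver mitochondria challenged with calcium chloride; signal normalized to the plate average as 100%.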 The settings on record: stronger effect = lower value.
Setting [21] is: measured here: combination with BGB IC40, at 0.05 µM.
The mark [22] stands for this setting: measured here: with BGB IC20 combination, at 0.5 µM.
The mark [23] stands for this setting: measured here: with cisplatin IC20 combination, at 0.5 µM.
[24] abbreviates: measured here: combination with cisplatin, at 0.5 µM.
[25] abbreviates: measured here: combination with cisplatin, at 5 µM.

“And” between values parts separate entries of the source, which are not always exact repeats. Equal entries are not always repeated. For some of these results: Entries with a potency or affinity are not part of this list. The source made the active and inactive calls. Cut-off read from the data, not from the text of the source, unless noted: active = inhibition above about 80%; inactive = the rest.

For `Cc1c(C(=O)NN2CCCCC2)nn(-c2ccc(Cl)cc2Cl)c1-c1ccc(I)cc1`, in assay [1], the survival is 93 (inactive). In assay [2], the fold fluorescence was 6.03 (inactive).

Consider `Cc1cnc(C(=O)NCCc2ccc(S(=O)(=O)NC(=O)NC3CCCCC3)cc2)cn1`, for which the survival in assay [1] is 31.5 (inactive).

As a reminder, the inhibition is the drop in the measured response relative to a control, in per cent. As to `O=c1[nH]c(=O)n(C2CCCO2)cc1F` (configuration not stated), the inhibition in [3] (at 0.5 µM, stronger effect = higher value) was -23.3% (inactive) and -7.12% (inactive); in assay [3] (measured here: combination with BGB IC20, at 0.005 µM) it was 1.7% and -19.8%; in assay [3] (measured here: combination with BGB IC40, at 0.005 µM) it was 22.1% and -46.3%; in [3] (setting [21]) it was 39.2% and -46.2%; in assay [3] (measured here: combination with cisplatin, at 0.5 µM, stronger effect = higher value), -44.2% and 1.28%; in assay [3] (measured here: combination with cisplatin, at 5 µM, stronger effect = higher value), -1.4% and -18.1%. For the same compound, the inhibition in assay [4] (BGB combo, at 5 µM) was 12.1% and -46.5%; in assay [4] (at 0.5 µM), 9.66% (inactive) and -23% (inactive); in assay [4] (cisplatin combo, at 5 µM), 10.3% and -19.4%; in [4] (setting [22]) it was 23.6% and -35.7%; in assay [4] (setting [23]), 2.46% and -11.5%; in assay [4] (single agent, at 5 µM) it was -7.16% and -34.9%. The inhibition in assay [5] (at 0.5 µM) was -5.43% (inactive) and -39.4% (inactive); in assay [5] (setting [21]), 2.48% and -16.7%; in assay [5] (setting [24]), -8.32% and -55.8%; in [5] (setting [25]) it was -0.329% and -28.6%; in assay [6] (at 0.5 µM) it was 2.38% (inactive) and -13.2% (inactive); in [6] (measured here: with BGB IC20, at 0.5 µM), -7.69% and 6.31%. Besides, the inhibition is -1.29% and -14.6% in [6] (measured here: with BGB IC20, at 5 µM); -5.89% and -34.8% in [6] (measured here: with cisplatin IC20, at 0.5 µM); 2.69% and -26.3% in [6] (measured here: with cisplatin IC20, at 5 µM); 15.1% and -15% in [6] (single agent, at 5 µM); 3.75% (inactive) and -63.9% (inactive) in assay [7] (at 0.5 µM); 7.31% and -58.1% in assay [7] (measured here: combination with BGB at IC20, at 0.5 µM). Besides, the inhibition in assay [7] (measured here: combination with cisplatin at IC20, at 0.5 µM) was 18.7% and -78.1%; in assay [8] (at 0.5 µM), 1.31% (inactive) and -8.99% (inactive); in assay [8] (measured here: combo with BGB at IC20, at 0.5 µM), -4.63% and -10.8%; in assay [8] (measured here: combo with cisplatin at IC20, at 0.5 µM), 6.01% and -7.71%; in [9] (at 0.5 µM), 3.3% (inactive) and -11.4% (inactive); in [9] (measured here: inhibition with BGB combination, at 0.05 µM), 7.79% and -33%. The inhibition in assay [9] (measured here: inhibition with cisplatin combination, at 0.05 µM) is 4.79% and -22.4%; in [10] (at 0.5 µM), -0.54% (inactive) and -25.9% (inactive); in assay [10] (setting [24]), 8.78% and -21.2%; in [10] (setting [25]) it was 11.8% and -36.1%; in [11] (at 0.5 µM) it was -0.47% (inactive) and -23.2% (inactive); in assay [11] (measured here: BGB combination, at 0.5 µM) it was -3.41% and -22.4%. For the same compound, the inhibition was -17.4% and -31.2% in assay [11] (measured here: BGB combination, at 5 µM); 0.87% and -34.6% in [11] (measured here: cisplatin combination, at 0.5 µM); -5.11% and -24.1% in [11] (measured here: cisplatin combination, at 5 µM); 6.02% and -15.3% in [12] (BGB combination, concentration series, at 5 µM); 3.23% (inactive) and -25.5% (inactive) in assay [12] (at 0.5 µM); 12% and 0.169% in assay [12] (cisplatin combination, concentration series, at 5 µM). The inhibition is 4.65% (inactive) and -9.75% (inactive) in assay [13]; 0.017% and -11.8% in assay [13] (measured here: combo with BGB IC20); 11% and -8.67% in assay [13] (measured here: combo with cisplatin IC20); 11.3% (inactive) and -10.3% (inactive) in assay [14] (at 0.5 µM); -7.35% and -15% in assay [14] (cisplatin combination, at 0.5 µM); -13.3% and -155% in assay [14] (cisplatin combination, at 5 µM). Further, the inhibition in assay [14] (measured here: BGB IC40 combination 0.05 uM, at 0.05 µM) was 5.6% and -35.5%; in [14] (single agent, at 5 µM) it was 10.4% and -13.1%; in assay [15] (at 0.5 µM), 1.7% (inactive) and -8.58% (inactive); in assay [15] (cisplatin combo, at 5 µM), 12.7% and -18.4%; in [15] (measured here: BGB IC40 combination, at 0.05 µM), -6.79% and -15.3%; in assay [15] (setting [24]) it was 2.62% and -23%. Further, the inhibition in assay [15] (single agent, at 5 µM) is -0.936% and -12.4%; in assay [16] (at 0.5 µM), -31.3% (inactive) and -16.2% (inactive); in assay [16] (setting [22]), -54.2% and -32.2%; in assay [16] (setting [23]), -19.9% and -9.92%; in [16] (single agent, at 0.05 µM), 6.98% and -30.8%; in [16] (single agent, at 5 µM), -17.9% and -2.7%.

As for `CCN(CC)CC#CCOC(=O)C(O)(c1ccccc1)C1CCCCC1` (configuration not stated), the survival in assay [1] was 12.5 (inactive).

With `CC(C)C[C@H](NC(=O)[C@@H](O)[C@H](N)Cc1ccccc1)C(=O)O`, the fold fluorescence in assay [2] is 3.88 [at 162.1 µM] (inactive).

Take `CCOC(=O)c1ccc(OC(=O)CCCCCN=C(N)N)cc1`: the survival in [1] was 18.2 (inactive).

For `CC(C)NCC(O)c1ccc(NS(C)(=O)=O)cc1` (configuration not stated), in [1], the survival is 2.17 (inactive).

In the case of `CC[C@H]1OC(=O)[C@H](C)[C@@H](O[C@H]2C[C@@](C)(OC)[C@@H](O)[C@H](C)O2)[C@H](C)[C@@H](O[C@@H]2O[C@H](C)C[C@H](N(C)C)[C@H]2O)[C@](C)(O)C[C@@H](C)CN(C)[C@H](C)[C@@H](O)[C@]1(C)O`, the inhibition in assay [17] worked out at 6.36%. In assay [18], the score worked out at 1.1. The compound further gave a rescue above control in [19] of 0.7. In addition, the cytochrome c release ratio in assay [20] was 1.04.

For the compound `O=C(c1ccc(OCCN2CCCCC2)cc1)c1c(-c2ccc(O)cc2)sc2cc(O)ccc12`, in [1], the survival was 4.58 (inactive).

Consider `CC(Cc1ccc(O)c(O)c1)(NN)C(=O)O` (configuration not stated), for which, in assay [17], the inhibition was found to be 4.01%. This compound also returned a score in assay [18] of 1.18. In [19], this compound showed a rescue above control of -6.05. In addition, in [20], the cytochrome c release ratio came out at 0.84.

As to `CC(C)(S)C(N)C(=O)O` (configuration not stated), in assay [17], the inhibition amounted to 22.3%. For the same compound, the score in assay [18] is 1.79. In addition, in [19], the rescue above control was -1.67. In addition, in assay [20], the cytochrome c release ratio came to 0.98.

In the case of `COc1nc(C)nc(Cl)c1NC1=NCCN1`, the survival in [1] is 21 (inactive).

As to `Cc1cccc(CCN2CCC(C(=O)c3ccc(NS(C)(=O)=O)cc3)CC2)n1`, the fold fluorescence in assay [2] is 4.01 [at 124.5 µM] (inactive).
